# Assay results reported in PubChem BioAssay (NCATS).
# Results filed as inconclusive are left out. Activity calls are given as the source filed them. Calls follow the shape of the dose curve; as a rule, active = well fitted curve in the direction sought with a large enough effect; inconclusive = small, poorly fitted or top-dose-only effect, or another doubt; inactive = no such curve, though single readings can be large; an effect the other way counts as inactive or inconclusive.
# Tested on: not listed separately
# Experiment: qHTS to identify inhibitors of the type 1 interferon - major histocompatibility complex class I in skeletal muscle: primary screen against the NCATS Mechanism Interrogation Plate v5.0 (MIPE) Libary (AID 1347411); also: nearly all actives have a fitted effect of over 65% in size; also: potency is read from the fitted curve at half-maximal effect;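 as to activity change, negative = inhibition: plate controls were vehicle for no effect and reference inhibitor for full effect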
# Conditions: iHSKM cells + IFN-b, HiBiT-tagged MHC-I luminescence, 24 h; series mostly up to 45.8 µM; activity change, negative = inhibition: at the top concentration
# Outline: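 Immortalized human myoblasts (C25cl48) with HiBit knocked into endogenous HLA-B*08:01 were stimulated with 4 ng/ml IFN-beta and given compounds in 11-point 1:3 titration from 46 uM. After 24 h at 37 C, lytic HiBiT luminescence was read.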
Structure (SMILES),"activity change, negative = inhibition",Potency
Cc1n[nH]c(C)c1Cc1sc2c(c1C(=O)N1C[C@H](O)CO1)c(=O)n(C)c(=O)n2CC(C)C,1.35% (inactive),–
CCN(CC)CCCC(C)Nc1nc(C)cc(Nc2ccc3nc(C)cc(N)c3c2)n1 (configuration not stated),-2.22% (inactive),–
NC(=O)c1ccc(I)c([N+](=O)[O-])c1,-16.8% (inactive),–
CC[C@@H](C)[C@H](NC(=O)[C@H](CC1CCCCC1)NC(=O)c1ccno1)C(=O)N1CCC2(CCc3ccccc32)CC1,-40.1% (inactive),–
COc1ccc(-c2c(-c3ccc(O)cc3O)n[nH]c2C)cc1,-41.5% (inactive),–
Cn1cnc2c(F)c(Nc3ccc(Br)cc3Cl)c(C(=O)NOCCO)cc21,-7.94% (inactive),–
COc1cc(Oc2ccnc3cc(OC)c(OC)cc23)ccc1NC(=O)NC(C)c1nccs1 (configuration not stated),-23.6% (inactive),–
Cn1c(=O)c(F)c(Nc2ccc(I)cc2F)c2c(=O)n(C[C@@H](O)CO)cnc21,30.7% (inactive),–
N#Cc1ccc(C(c2ccc(C#N)cc2)n2cncn2)cc1,-11.9% (inactive),–
CN(C(=O)c1ccc(F)cc1C(F)(F)F)C1CCN(c2nnc(-c3ccnn3C)c3ccccc23)CC1,8.88% (inactive),–
Clc1ccc(Nc2nnc(Cc3ccncc3)c3ccccc23)cc1,-14.4% (inactive),–
O=C(Nc1ccc(F)c(C(F)(F)F)c1)Nc1nnc(-c2ccncc2)s1,1.89% (inactive),–
CC(C)c1onc(-c2c(Cl)cccc2Cl)c1COc1ccc(/C=C/c2cccc(C(=O)O)c2)c(Cl)c1,-9.77% (inactive),–
O=C(O)[C@@H](c1ccc(OCc2ccc3ccccc3n2)cc1)C1CCCC1,31% (inactive),–
CNC(=O)c1ccc(C)c(-n2c(C)cc(OCc3ccc(F)cc3F)c(Br)c2=O)c1,-43.2% (inactive),–
N#CC[C@H](C1CCCC1)n1cc(-c2ncnc3[nH]ccc23)cn1,-70.1% (inactive),–
C[C@]1(c2nc3c(C(N)=O)cccc3[nH]2)CCCN1,-15.1% (inactive),–
COc1ccccc1-c1cccc(-c2c(O)c3cc(C#N)c(Cl)cc3[nH]c2=O)c1,-22.8% (inactive),–

Structure (SMILES),"activity change, negative = inhibition",Potency
OCCn1cc(-c2cnc3nnn(Cc4ccc5ncccc5c4)c3n2)cn1,-10.2% (inactive),–
S=C(NCc1ccc2c(c1)OCO2)N1CCN(c2ncnc3c2oc2ccccc23)CC1,-12.5% (inactive),–
Cn1cc(-c2ccc3nnc(C(F)(F)c4ccc5ncccc5c4)n3n2)cn1,-0.804% (inactive),–
CCOc1ccn(-c2ccc(F)cc2)c(=O)c1C(=O)Nc1ccc(Oc2ccnc(N)c2Cl)c(F)c1,-28% (inactive),–
CCCCCCCc1ccc(CCc2cccc(O)c2C(=O)O)cc1,-17% (inactive),–
Cc1ccnc(NS(=O)(=O)c2ccc(NC(=O)Nc3ccc(S(=O)(=O)Nc4nccc(C)n4)cc3)cc2)n1,-2.17% (inactive),–
NC(=O)c1ccc(-c2nc(-c3ccc4c(c3)OCO4)c(-c3ccccn3)[nH]2)cc1,-3.37% (inactive),–
CCCn1c(=O)c2[nH]c(C34CC5CC3C[C@@H](C5)C4)nc2n(CCC)c1=O,6.42% (inactive),–
Nc1ncnc2nc(-c3ccc(N4CCOCC4)nc3)cc(-c3cccc(Br)c3)c12,-20.3% (inactive),–
Cc1cnc(Nc2ccc(OCCN3CCCC3)cc2)nc1Nc1cccc(S(=O)(=O)NC(C)(C)C)c1,–,5.23 µM (active)
COc1ccccc1[C@H](c1cccc2ccccc12)[C@@](C)(C#N)C(=O)N1CCC(c2cccc(C(F)(F)F)c2)CC1,-11.6% (inactive),–
NC(=O)c1ccc(-c2nc(-c3ccc4c(c3)OCCO4)c(-c3ccccn3)[nH]2)cc1,-36.8% (inactive),–
O=C(C1CC1)N1CC[C@@H](Cn2c(-c3ccc(-c4ccc5occc5c4)cc3)nc3cnccc32)C1,-24.8% (inactive),–
CC(C)(N)C(=O)N[C@H](COCc1ccccc1)C(=O)N1CCC2(CC1)CN(S(C)(=O)=O)c1ccccc12,31.4% (inactive),–
CCN(c1ccccc1)c1cc(NC)[n+](C)c(C)n1,-11.6% (inactive),–
c1ccc(-c2nn3c(c2-c2ccnc4cc(OCCN5CCOCC5)ccc24)CCC3)nc1,-2.51% (inactive),–
CN[C@@H](C)C(=O)N[C@H]1CCCC[C@H]2CC[C@@H](C(=O)N[C@@H](c3ccccc3)c3cn(CCCCc4ccc(CCCCn5cc([C@@H](NC(=O)[C@@H]6CC[C@@H]7CCCC[C@H](NC(=O)[C@H](C)NC)C(=O)N76)c6ccccc6)nn5)cc4)nn3)N2C1=O,–,3.3 µM (active)

# Biological target: Protein phosphatase 1D (Homo sapiens) (UniProt O15297)
# Experiment: RapidFire Mass Spectrometry qHTS Assay for Modulators of WT P53-Induced Phosphatase 1 (WIP1) (AID 1347424);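 also: amount of dephosphorylated VEPPL-S-QETFS peptide product formed by WIP1; plate controls were DMSO wells for no effect and GSK830371 inhibitor control at 10 µM for full effect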
# Conditions: WIP1 dephosphorylation of phosphopeptide, RapidFire MS; series mostly up to 63 µM; activity change, negative = inhibition: at the top concentration
# Outline: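 WIP1 (10 nM final) was preincubated 1 h at room temperature with compounds in Tris-HCl pH 7.5, 30 mM MgCl2, TCEP, EGTA, BSA; 2 uM VEPPL-pS-QETFS phosphopeptide was added for 5 min, quenched with formic acid, and dephosphorylated product quantified by RapidFire MS.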
# Sequence of Protein phosphatase 1D (Homo sapiens) (O15297 whole entry, looked up): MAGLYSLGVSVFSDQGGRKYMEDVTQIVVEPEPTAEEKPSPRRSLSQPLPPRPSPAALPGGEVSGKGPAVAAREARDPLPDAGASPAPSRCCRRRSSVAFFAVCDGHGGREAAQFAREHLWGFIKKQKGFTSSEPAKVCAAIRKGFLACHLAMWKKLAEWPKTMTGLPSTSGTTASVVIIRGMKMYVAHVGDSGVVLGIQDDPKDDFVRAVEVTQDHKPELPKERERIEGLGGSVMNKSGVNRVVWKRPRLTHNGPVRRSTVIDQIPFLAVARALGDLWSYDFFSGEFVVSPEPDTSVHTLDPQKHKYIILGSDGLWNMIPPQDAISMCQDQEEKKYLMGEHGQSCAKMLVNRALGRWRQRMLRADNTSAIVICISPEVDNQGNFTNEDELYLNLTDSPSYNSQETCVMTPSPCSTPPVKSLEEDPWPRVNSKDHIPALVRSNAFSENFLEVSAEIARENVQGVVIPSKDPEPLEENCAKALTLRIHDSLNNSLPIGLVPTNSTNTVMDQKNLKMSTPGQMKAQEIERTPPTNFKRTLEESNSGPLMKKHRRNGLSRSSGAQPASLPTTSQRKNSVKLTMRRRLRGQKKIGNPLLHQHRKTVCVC
row,Structure (SMILES),"activity change, negative = inhibition"
1,Cn1cnc2c(F)c(Nc3ccc(Br)cc3Cl)c(C(=O)NOCCO)cc21,-8.66% (inactive)
2,Clc1ccc(Nc2nnc(Cc3ccncc3)c3ccccc23)cc1,-18.9% (inactive)
3,C#Cc1cccc(Nc2ncnc3cc(OCCOC)c(OCCOC)cc23)c1,2.39% (inactive)

# Biological target: Protein phosphatase 1D (Homo sapiens) (UniProt O15297)
# Experiment: Rhodamine-PBP qHTS Assay for Modulators of WT P53-Induced Phosphatase 1 (WIP1) (AID 1347425); also: % of control where 0% means no effect
# Conditions: recombinant WIP1, Rhodamine-PBP phosphate fluorescence, real-time; series mostly up to 57.5 µM; activity change, negative = inhibition: at the top concentration
# Outline: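 WIP1 (5 nM final) was preincubated with compound for 1 hour at room temperature. It then dephosphorylated 10 uM VEPPL-pS-QETFS peptide in Tris-HCl pH 7.5 with 30 mM MgCl2. Released Pi was detected by 10 uM Rh-PBP fluorescence (ex 525/em 598 nm) read at 1-min intervals for 11 min, as delta f1 - f0.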
row,Structure (SMILES),"activity change, negative = inhibition"
1,Cn1cnc2c(F)c(Nc3ccc(Br)cc3Cl)c(C(=O)NOCCO)cc21,18.9% (inactive)
2,CC(c1cc2ccccc2s1)N(O)C(N)=O (configuration not stated),-9.81% (inactive)
3,Clc1ccc(Nc2nnc(Cc3ccncc3)c3ccccc23)cc1,-13.2% (inactive)
4,C#Cc1cccc(Nc2ncnc3cc(OCCOC)c(OCCOC)cc23)c1,34.8% (inactive)

# Tested on: not listed separately
# Experiment: Primary qHTS for inhibitors of La Crosse Virus (LACV) - induced cell death in SH-SY5Y cells (AID 1508616);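 also: top concentration of the series differs between compounds; 0% = infected DMSO wells and 100% = uninfected DMSO wells; higher means more rescue of cells from virus-induced death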
# Conditions: SH-SY5Y LACV cytopathicity rescue, ATP luminescence, 6 d; series mostly up to 4.29 µM; activity change: at the top concentration
# Outline: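 SH-SY5Y cells (6000/well) plated 24 h, then given compounds by pin transfer and LACV at 0.01 MOI for 6 days at 37C. Viability measured by ATPLite luminescence, normalized to infected DMSO and uninfected DMSO.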
row,Structure (SMILES),activity change
1,Cn1cnc2c(F)c(Nc3ccc(Br)cc3Cl)c(C(=O)NOCCO)cc21,41.3% (inactive)
2,CC(c1cc2ccccc2s1)N(O)C(N)=O (configuration not stated),-0.645% (inactive)
3,Clc1ccc(Nc2nnc(Cc3ccncc3)c3ccccc23)cc1,-1.96% (inactive)
4,C#Cc1cccc(Nc2ncnc3cc(OCCOC)c(OCCOC)cc23)c1,-29.7% (inactive)
5,Nc1ncnc2nc(-c3ccc(N4CCOCC4)nc3)cc(-c3cccc(Br)c3)c12,-17.3% [at 9.63 µM] (inactive)
